According to PubChem BioAssay:
Results with a measured potency or affinity are listed apart. Inconclusive results are not listed. The source made the active and inactive calls.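 How the source made its calls, unless noted: active means signal drop whose fitted half-maximal concentration is at most twice the top valid dose, in every test run; inconclusive means mixed calls across runs, poor fit, or flat 30 to 70% inhibition; inactive means wrong direction, flat within 30%, or potency beyond limit.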

Tests used:
[1] = cytotoxicity in PAX8-dependent RMG-1 cells, dose response, cell-based, cherry-pick (AID 687029); details: RMG-1 viability, CellTiterGlo ATP luminescence, 96 h; series mostly up to 35 µM;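 further: cells exposed to compound for 96 hours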
[2] = cytotoxicity in IOSE-T80 ovarian epithelial cells, dose response, selectivity assay for PAX8 inhibitor project, cell-based, cherry-pick (AID 687032;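 active means fitted half-maximal concentration for viability loss no higher than twice the top valid dose, in every repeat run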;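 further: cells exposed to compound for 96 h before reading; 0% = neutral control wells and -100% = 2 µM mitoxantrone kill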); details: CellTiterGlo ATP luminescence, 96 h; series mostly up to 35 µM
[3] = inhibitors of CMV-promoter luciferase reporter, dose response, counter-screen for Pax8 inhibitor project, cell-based, HEK293, luminescence, dry powder (AID 743020;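 active means signal-lowering compounds whose fitted half-maximal concentration is at or below twice the top tested dose in every run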;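 further: HEK293 cells stably expressing the CMV luciferase reporter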); details: SteadyGlo luminescence, 24 h; series mostly up to 35 µM
[4] = non-specific cell cytotoxicity, dose response, cytotoxicity control for PAX8 inhibitor project, plate reader, dry powder samples (AID 743021; call rule not given here); details: cell line, non-specific cytotoxicity counter-screen; series mostly up to 35 µM

Measured: activity change, negative = inhibition

C#CCN(C[C@@H]1[C@@H](OC(=O)NCCCCCC)[C@@H](OC(=O)NCCCCCC)Cn2c(=O)ccc(=O)n21)S(=O)(=O)c1ccc(C)cc1
inactive: [1] | [2] | [3]

Cc1cc(N/N=C/c2ccc(O)c(C)c2O)nc(-c2ccccc2O)n1
inactive: [1] | [2] | [3]

O=C(NC1CCCCC1)C(c1cccnc1)N(C(=O)CCl)c1ccccc1Cl (stereo not given)
inactive: [1] | [2] | [3]

COc1ccc(C(C(=O)NC2CCCCC2)N(C(=O)CCl)c2ccc(C)cc2)cc1 (stereo not given)
inactive: [1] | [2] | [3]

C[C@H](CO)N1C[C@H](C)[C@@H](CN(C)C(=O)Nc2ccc3c(c2)OCO3)Oc2cc(C#Cc3ccncc3)ccc2S1(=O)=O
inactive: [1] | [2] | [3]

O=C(CCl)N=c1sccn1Cc1ccccc1Cl
inactive: [1] | [2] | [3]

O=C1C=CC(=O)c2c(O)c(N3CCN(CCOCCO)CC3)c(Br)c(O)c21
inactive: [1] | [2] | [3]

COC(=O)C1=C(C)N(Cc2cccc(C(F)(F)F)c2)C(=NCC2CC2)NC1c1cccc(C(F)(F)F)c1 (stereo not given)
inactive: [1] | [2] | [3]

O=C(OCc1ccccc1)N(CCCCN(CCCNCc1ccccc1)C(=O)OCc1ccccc1)CCCNCc1ccccc1
inactive: [1] | [2] | [3]

CC1(C)CC(=O)C=C(C#CC2(O)CCCCC2)C1
inactive: [1] | [2] | [3]

COc1ccccc1C#Cc1ccc([C@H]2[C@@H](CO)N(C(=O)C3CCCCC3)[C@H]2C#N)cc1
inactive: [1] | [2] | [3]

COc1cccc(/C=N/Nc2cc(C)nc(-c3ccccc3O)n2)c1O
inactive: [1] | [2] | [3]

COc1ccccc1C(=O)Nc1nc2ccccc2s1
inactive: [1] | [2] | [3]

COc1cc(OC)nc(-n2ncc(Br)c(Br)c2=O)n1
inactive: [1] | [2] | [3]

COc1ccc(/C=C/c2nc3ccccc3n2C)cc1
inactive: [1] | [2] | [3]

COc1ccc(C#Cc2ccc([C@@H]3[C@H](CO)N4CCCCN(C(=O)Nc5cccc(F)c5)C[C@@H]34)cc2)cc1
inactive: [1] | [2] | [3]

Cc1cccc(N(Cc2ccccc2)C(=O)CCl)c1
inactive: [1] | [2] | [3]

CC(C)CN1CCN(C(=O)COC(=O)c2ccc(S(C)(=O)=O)c([N+](=O)[O-])c2)CC1
inactive: [1] | [2] | [3]

O=C(NC1=CC(=O)c2ccccc2C1=O)c1ccccc1
inactive: [1] | [2] | [3]

Cc1nn(-c2nc3ccccc3[nH]2)c(=O)c2ccccc12
inactive: [1] | [2] | [3]

O=S(=O)(c1ccc2c(c1)C(=NO)c1cc(S(=O)(=O)N3CCCCC3)ccc1-2)N1CCCCC1
inactive: [1] | [2] | [3]

O=C(O)c1ccc(N/N=C/c2ccc3nccnc3c2)cc1
inactive: [1] | [2] | [3]

COC(=O)[C@@H]1Cc2c([nH]c3ccccc23)C(C)(C)N1C(=O)CCl
inactive: [1] | [2] | [3]

CC(C)N(CC(=O)Nc1ccc(Cl)cc1C(F)(F)F)C(=O)CCl
inactive: [1] | [2] | [3]

CN(C[C@H]1N[C@@H](CO)[C@@H]1c1ccc(C2=CCCC2)cc1)C(=O)c1ccc(F)cc1
inactive: [1] | [2] | [3] 0.4% [at 8 µM]

CC[C@@H](C(=O)[C@@H](C)[C@@H](O)[C@H](C)CCc1ccc(C)c(O)c1C(=O)O)[C@H]1O[C@](CC)([C@H]2CC[C@](O)(CC)[C@H](C)O2)C[C@@H]1C
inactive: [1] | [2] | [3]

CN(C[C@H]1N[C@@H](CO)[C@@H]1c1ccc(C2=CCCC2)cc1)C(=O)c1ccncc1
inactive: [1] | [2] | [3]

COc1cccc(/C=N/Nc2ccc(C(=O)O)cc2)c1O
inactive: [1] | [2] | [3]

COc1cccc(/C=C2/Sc3ccc(C(=O)NCCN4CCCCCC4)cc3NC2=O)c1
inactive: [1] | [2] | [3]

CCOc1ccccc1NC(=O)c1nc(S(=O)(=O)Cc2ccccc2)ncc1Cl
inactive: [1] | [2] | [3]

CCN1CCN(Cc2ccc(NC(=O)c3cc(NC(=O)c4cncc(-c5ccc(C#N)cc5)c4)cc(OC)c3)cc2C(F)(F)F)CC1
inactive: [1] | [2] | [3]

CCSc1ccc(-c2cc(NC=O)c3ncc(-c4cccc(C(=O)NCCN(C)C)c4)n3c2)cc1
inactive: [1] | [2] | [3]

COc1ccc(C(=O)NNC(=O)c2ccccn2)cc1
inactive: [1] | [2] | [3]

C=C1CCc2c([nH]c3ccc(OCC(C)C)cc23)C1=O
inactive: [1] | [2] | [3]

Cc1ccc(C)c(N2CCN(C(=O)CCCCCn3c(=S)[nH]c4ccc(N5CCOCC5)cc4c3=O)CC2)c1
inactive: all assays above

Oc1ccc(/C=N\Nc2cc(N3CCOCC3)nc(N3CCOCC3)n2)c(O)c1
inactive: all assays above

O=C(c1nnsc1S(=O)(=O)c1ccc(Cl)cc1)N1CCOCC1
inactive: all assays above

COc1ccc(NC(=O)C(Sc2nnc(-c3ccncc3)n2-c2ccccc2C)c2ccccc2)cc1Cl (stereo not given)
inactive: all assays above

C=CC[C@H](CC(=O)N(CCO)Cc1ccccc1)C(=O)N[C@@H](COC(=O)[C@H](CC=C)CC(=O)OC(C)(C)C)Cc1c[nH]c2ccccc12
inactive: all assays above

CCCCCCN1C[C@@H](n2cc(-c3ccc(F)cc3)nn2)[C@H](O)C[C@@H]1c1ccc(Cl)cc1
inactive: all assays above

Cc1ccc(S(=O)(=O)CCC(=O)c2ccc(O)cc2O)cc1
inactive: all assays above

O=C(NCc1cccnc1)/C(=C\c1ccc(-c2ccc(Cl)c(Cl)c2)o1)S(=O)(=O)c1ccccc1
inactive: all assays above

CCc1ccc(CNC(=O)C2CCCN(c3nnc(C)c4c(C)n(-c5ccccc5)nc34)C2)cc1 (stereo not given)
inactive: all assays above

C[C@H](CO)N1C[C@H](C)[C@@H](CN(C)Cc2ccccc2)OCCCC[C@H](C)Oc2ccc(NC(=O)Nc3ccc(C(F)(F)F)cc3)cc2C1=O
inactive: all assays above

CC(=O)OC(C)(C)/C=C/C(=O)[C@](C)(O)C1[C@H](O)C[C@@]2(C)C3CC=C4C(C=C(O[C@@H]5O[C@H](CO)[C@@H](O)[C@H](O)[C@H]5O)C(=O)C4(C)C)[C@]3(C)C(=O)C[C@]12C (stereo not given in full)
inactive: all assays above

O=C(Nc1nc(-c2cccs2)c(-c2cccs2)s1)C1(c2ccccc2)CC1
inactive: all assays above

COc1ccc(Br)cc1/C=C/C(=O)c1ccc(NC(C)=O)cc1
inactive: all assays above

NC(=O)[C@H]1CC2(CC(c3cccc(NC(=O)COc4ccc(Cl)cc4)c3)=NO2)CN1C(=O)C(c1ccccc1)c1ccccc1 (stereo not given in full)
inactive: all assays above

CCN(c1nc(N)c(C(=O)N=C(N)N)nc1Cl)C(C)C
inactive: all assays above

CN(C)CCOc1ccc2c(c1)C(=O)C(=Cc1ncc([N+](=O)[O-])n1C)C2
inactive: all assays above

COc1ccccc1N1CCN(Cc2cc(Br)c(O)c3ncccc23)CC1
inactive: all assays above

C#CCN(C[C@H]1[C@H](OC(=O)Nc2c(C)noc2C)[C@H](OC(=O)Nc2c(C)noc2C)C[C@@H](C(=O)OC)[C@H]1C(=O)OC)S(=O)(=O)c1ccc(C)cc1
inactive: all assays above

O=C(OCC(=O)N1CCN(C(=O)c2ccco2)CC1)c1cccc(S(=O)(=O)N2CCc3ccccc32)c1
inactive: all assays above

Cc1noc(/C=C/c2ccco2)c1S(=O)(=O)N1CCC(C(=O)NC(C)c2ccccc2)CC1 (stereo not given)
inactive: all assays above

CN(CCc1cn[nH]c1)Cc1nc(C(c2ccccc2)c2ccccc2)no1
inactive: all assays above

O=C1/C(=C\c2ccc(Cl)c(Cl)c2)CN(C(=O)CCN2CCOCC2)C/C1=C/c1ccc(Cl)c(Cl)c1
inactive: all assays above

O=C(CN1C(=O)c2ccccc2S1(=O)=O)N1CCc2ccccc21
inactive: all assays above

CCCCNC(=O)C(Sc1ccccc1)c1ccccc1 (stereo not given)
inactive: all assays above

C[C@@H](NC(=O)c1nc[nH]c1C(=O)N[C@@H](Cc1ccccc1)C(=O)OC(C)(C)C)c1ccccc1
inactive: all assays above

Cc1cccc(NC(=O)CC23CC4CC(C2)CC(n2nnc(C)n2)(C4)C3)c1
inactive: all assays above

C[C@H](O)C#Cc1ccc2c(c1)O[C@H](CN(C)Cc1ccc(-c3ccccc3)cc1)[C@@H](C)CN([C@@H](C)CO)S2(=O)=O
inactive: all assays above

COc1cc(/C=N/NC(=O)c2ccc(CN3C(=O)c4cccc5cccc3c45)cc2)cc(OC)c1O
inactive: all assays above

CCN(CC)CC(C)(C)C(=O)/C=C/c1ccc(/C=C/C(=O)C(C)(C)CN(CC)CC)cc1
inactive: all assays above

N=c1n(Cc2ccccc2)c2ccccc2n1CC(O)COc1ccc(Cl)cc1Cl (stereo not given)
inactive: all assays above

O=C(O)c1cccc(N/N=C/c2cccs2)c1
inactive: all assays above

O=C(N/N=C/c1ccc(Cl)c([N+](=O)[O-])c1)c1cc(-c2ccc3c4c(cccc24)CC3)n[nH]1
inactive: all assays above
